Bioassay records from PubChem.
CYP2C19 activ = cytochrome P450 2C19 (human) activation; P33261; 96,000 tested, under 10 active; activation factor at 5 µM; recombinant CYP2C19, luciferin-H EGE luminescence; active compounds read high; 0 = fully inhibited enzyme, 1 = untreated enzyme;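 active means activation factor of at least 2 at 5 µM in the primary screen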
sEH inh = soluble epoxide hydrolase (human) inhibition; P34913; hit rate 0.34% among 91,000; recombinant human sEH enzymatic activity assay; inhibition, % at 2 µM; in the data active means inhibition above about 80%
CYP2C9 inhib = blocks human cytochrome P450 2C9. hit rate 20% among 96,000. inhibition, % at 5 µM. CYP2C9 Supersomes, luciferin-H conversion, luminescence. AID 777;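 active means blocking of liver enzyme CYP2C9 beyond about 50% at 5 µM, limit read from the data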
Target sequence (P11712 whole entry, looked up): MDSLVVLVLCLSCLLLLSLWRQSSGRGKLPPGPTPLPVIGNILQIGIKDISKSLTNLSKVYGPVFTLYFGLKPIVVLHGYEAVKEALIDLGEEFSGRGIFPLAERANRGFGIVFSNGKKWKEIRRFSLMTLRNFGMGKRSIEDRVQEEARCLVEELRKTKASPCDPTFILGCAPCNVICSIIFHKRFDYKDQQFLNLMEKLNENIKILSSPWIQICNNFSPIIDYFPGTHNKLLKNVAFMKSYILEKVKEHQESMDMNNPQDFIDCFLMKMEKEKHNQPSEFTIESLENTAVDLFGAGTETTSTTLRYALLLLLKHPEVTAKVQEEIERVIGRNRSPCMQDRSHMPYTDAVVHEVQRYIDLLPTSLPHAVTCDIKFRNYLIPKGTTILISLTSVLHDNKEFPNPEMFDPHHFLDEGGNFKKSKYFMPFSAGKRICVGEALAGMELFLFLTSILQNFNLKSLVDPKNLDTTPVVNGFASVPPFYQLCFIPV
sEH act = soluble epoxide hydrolase (human) activation. P34913. purified human sEH enzymatic activity, activator screen. activation, % at 2 µM. hit rate 0.04% among 91,000. AID 717; in the data active means activation above about 37%
CYP2C19 inhib = inhibitors of human CYP2C19 | P33261 | hit rate 21% among 96,000 | inhibition, % at 5 µM | CYP2C19 Supersomes, luciferin-H EGE luminescence, 30 min;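 active means CYP2C19 inhibition above a set limit at 5 µM in the primary screen, cut at about 50% in these data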
CYP2C9 act = CYP2C9 (human) activation; hit rate 1.4% among 96,000; recombinant CYP2C9, luciferin-H conversion, luminescence; active compounds read high; factor 1 = untreated enzyme, 0 = blocked; AID 1024; activation factor at 5 µM; P11712;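 active means activation factor of 2 or more for CYP2C9 at a 5 µM dose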
Numbers stand for hits; . = inactive; / = not tested or not shown. An excerpt weighted towards active compounds, which were near 27% of everything screened.

SMILES	CYP2C19 activ	sEH inh	CYP2C9 inhib	sEH act	CYP2C19 inhib	CYP2C9 act
Cc1cc2n(n1)C(c1ccc(N(C)C)cc1)Nc1ccccc1-2 (centres undefined)	.	.	.	.	.	.
O=C(C1CCCN(S(=O)(=O)c2cnc[nH]2)C1)N(CCc1ccccc1)Cc1ccccc1 (centres undefined)	.	.	.	.	74	.
CC(C)CCNC(=O)NC(=O)COC(=O)c1cc(S(=O)(=O)N2CCOCC2)ccc1N1CCCCC1	.	.	.	.	.	.
O=C(CCN1C(=O)C2CC=C(Cl)CC2C1=O)NCc1ccccc1 (centres undefined)	/	.	/	.	/	/
COC(=O)c1nnn(-c2nonc2N)c1CSc1ccccn1	.	/	.	/	80	.
CC(C)Oc1ccc(CNC(=O)CC(c2ccccc2)c2cc(Cl)ccc2O)cc1 (centres undefined)	.	.	96	.	87	.
O=C(Cn1ccc2ccccc2c1=O)Nc1ccc2c(c1)OCO2	.	.	.	.	.	.
Cc1n[nH]c(C)c1S(=O)(=O)N1CCN(C(=O)c2ccco2)CC1	.	/	.	/	.	.
C=Cn1c(N2CCOCC2)nc2c1c(=O)[nH]c(=O)n2C	.	.	.	.	.	.
Cc1ccc(CNC(=O)C2CCN(S(=O)(=O)c3cnc[nH]3)CC2)cc1	.	.	89.7	.	.	.
Cc1cc(C)n2nc(SCc3nc4ccccc4[nH]3)nc2n1	.	.	.	.	71	.
COc1ccccc1N1CCN(C(=O)c2cc3n(n2)C(C(F)(F)F)CC(c2ccco2)N3)CC1 (centres undefined)	.	/	58.7	/	.	.
CSc1nc(C)cc(OCCNS(=O)(=O)c2cc(C)ccc2C)n1	.	/	.	/	.	.
O=C(Nc1ccccc1Cl)NC1(C(=O)N2CCCC2)CCCCC1	/	.	/	.	/	/
CC(CN(C)Cc1ccccc1)OC(=O)c1cccs1 (centres undefined)	/	.	/	.	/	/
Nc1nonc1C(=O)NCCNCc1cc(Br)ccc1OCc1ccccc1F	.	.	.	.	57	.
CC(=O)c1ccc(N2CCN(C(=O)COc3ccccc3F)CC2)c(F)c1	/	.	/	.	/	/
O=S(=O)(NCC1CCCO1)c1ccc2oc3ccc(S(=O)(=O)NCC4CCCO4)cc3c2c1 (centres undefined)	.	.	52	.	.	.
O=C(OC(C(=O)NCc1ccc2c(c1)OCO2)c1ccc(Cl)cc1)c1ccco1 (centres undefined)	.	/	98	/	85	.
CN1c2ccccc2C(O)=C(C(=S)Nc2ccccc2)S1(=O)=O	.	/	82	/	.	.
CCCCNc1nc2ccccc2n1CC(=O)N1CCc2ccccc2C1	.	.	.	.	58	.
COC(=O)c1ccccc1NC(=O)c1cc(-c2ccc(C)cc2)on1	.	.	.	.	.	.
CCC(=NCc1ccco1)c1c(C(F)(F)F)[nH]n(-c2nc3ccccc3s2)c1=O	.	.	70	.	64	.
CC1CN(CCc2ccccc2)c2nc3c(c(=O)[nH]c(=O)n3C)n2C1 (centres undefined)	.	.	57	.	74	.
CC1=C(C(=O)N2CCCCC2)C(c2cccs2)C2=C(CCCC2=O)N1 (centres undefined)	.	.	.	.	.	.
SMILES	CYP2C19 activ	sEH inh	CYP2C9 inhib	sEH act	CYP2C19 inhib	CYP2C9 act
Cn1c(C(=O)OCC(=O)NCc2cccs2)cc2sccc21	.	.	66.0	.	51.2	.
Cc1cc(F)ccc1S(=O)(=O)Nc1c(C)n(C)n(-c2ccccc2)c1=O	.	.	50	.	91	.
Cc1ccc2nc(SCCC(=O)O)cc(C)c2c1	.	.	.	.	.	.
Cc1ccc(C)c(NC(=O)CSc2nnc(CCNC(=O)OC(C)(C)C)o2)c1	.	.	.	.	80	.
CCN(C(=O)c1cc2cc(OC)ccc2oc1=O)c1cccc(C)c1	.	.	51	.	56	.
O=C(NC1CCCc2ccccc21)C1CCN(S(=O)(=O)c2cccc3nonc23)CC1 (centres undefined)	.	.	.	.	.	.
COc1ccc(Cl)cc1C(=O)NC(=S)Nc1cc(-c2nc3ccccc3[nH]2)ccc1C	/	.	/	.	/	/
CSc1ccc(Cl)c(C(=O)Nc2ccc(OCC(N)=O)cc2)c1	.	.	.	.	.	.
Cc1ccc2c(c1)-c1cc(C)nn1C(c1sccc1C)N2 (centres undefined)	.	.	56	.	79	.
CCOC(=O)CSc1nnc(-c2ccccc2)o1	/	.	/	.	/	/
COC(=O)c1ccc(CSc2nc(C(F)(F)F)c3c(c2C#N)CCC3)o1	.	.	.	.	78	.
O=C(Cc1cccc2ccccc12)Nc1ccccc1C(=O)O	.	.	87	.	.	.
Cc1nn(C(=O)Cn2ccc([N+](=O)[O-])n2)c(C)c1Br	.	.	.	.	.	.
Cc1nc2cc(N3CCCCC3)c(NC(=O)c3ccncc3)cc2c(=O)n1Cc1ccc(Cl)cc1	.	.	73.6	.	.	.
O=C(N/N=C/c1ccc(F)cc1)c1ccc(Br)cc1	.	.	.	.	.	.
COc1ccc(N2CCN(C(=O)c3ccc(N4C(=O)NC5CC4(C)Oc4ccccc45)cc3)CC2)cc1 (centres undefined)	.	.	.	.	.	.
Cc1c(C#N)c2ncnc(-c3ccccc3)c2n1-c1ccccc1	.	.	.	.	.	.
O=C(Nc1ccc(Cl)cc1)c1ccncc1	.	.	.	.	89.5	.
CCOC(=O)C(C)Oc1c(Br)cc(C2NC(=O)NC(C)=C2C(C)=O)cc1OCC (centres undefined)	.	.	55.1	.	57.9	.
O=C(NCc1cc(C(F)(F)F)cc(C(F)(F)F)c1)C1CC(c2cccc([N+](=O)[O-])c2)=NO1 (centres undefined)	.	.	.	.	.	.
CC(C)NC(=S)NN(c1ccccc1)c1ccccc1	.	.	51.0	.	61.5	.
Cc1oc(C(=O)O)cc1COc1ccc2c3c(c(=O)oc2c1)CCC3	.	.	.	.	.	.
c1ccc2c(CNCCN3CCOCC3)cccc2c1	.	.	.	.	.	.
COc1ccc(-c2csc(NC(=O)c3nc(-c4ccccc4)oc3C)n2)cc1	.	.	.	.	.	.
C=CCn1c(SCC(=O)Nc2cccc(C(=O)OC)c2)nnc1C(C)NC(=O)c1cccs1 (centres undefined)	.	.	82	.	71	.
SMILES	CYP2C19 activ	sEH inh	CYP2C9 inhib	sEH act	CYP2C19 inhib	CYP2C9 act
CC(OC(=O)c1nsc(Cl)c1Cl)C(=O)NC(C)(C)C (centres undefined)	/	.	/	.	/	/
COc1ccc(/C=N/Nc2nc(Nc3ccccc3)nc(N3CCCCC3)n2)cc1OC	.	.	.	.	71.0	.
N#Cc1c(-n2cccc2/C=N/O)sc2c1CCCC2	.	.	.	.	.	2.8
CCCCCC(=O)N1CCN(CCN=CC2=C(O)CC(c3ccc(OC)cc3)CC2=O)CC1 (centres undefined)	.	.	.	.	.	.
CN(C)c1nc(NCc2ccccc2)nc(SCC(=O)Nc2ccc(Cl)c(Cl)c2)n1	.	.	86	.	.	.
O=C(Nc1cccc(Oc2ccc3c(c2)C(=O)NC3=O)c1)c1ccco1	.	.	.	.	.	.
